In ChEMBL document CHEMBL5308504, “Tm Shift (DSF) assay results for EUbOPEN Chemogenomics Library” (2023):

Columns and labels:
Details in all cases: Compound concentration 20.0 uM, Protein concentration 2.0 uM, Result type QC Liability
[1] = target: Tyrosine-protein kinase ABL1 (Homo sapiens) (UniProt P00519)
[2] = target: Cyclin-dependent kinase 2 (Homo sapiens) (UniProt P24941)
[3] = target: Casein kinase I isoform delta (Homo sapiens) (UniProt P48730)
[4] = target: Glycogen synthase kinase-3 beta (Homo sapiens) (UniProt P49841)
Chain of Glycogen synthase kinase-3 beta (Homo sapiens) (P49841 whole entry, looked up): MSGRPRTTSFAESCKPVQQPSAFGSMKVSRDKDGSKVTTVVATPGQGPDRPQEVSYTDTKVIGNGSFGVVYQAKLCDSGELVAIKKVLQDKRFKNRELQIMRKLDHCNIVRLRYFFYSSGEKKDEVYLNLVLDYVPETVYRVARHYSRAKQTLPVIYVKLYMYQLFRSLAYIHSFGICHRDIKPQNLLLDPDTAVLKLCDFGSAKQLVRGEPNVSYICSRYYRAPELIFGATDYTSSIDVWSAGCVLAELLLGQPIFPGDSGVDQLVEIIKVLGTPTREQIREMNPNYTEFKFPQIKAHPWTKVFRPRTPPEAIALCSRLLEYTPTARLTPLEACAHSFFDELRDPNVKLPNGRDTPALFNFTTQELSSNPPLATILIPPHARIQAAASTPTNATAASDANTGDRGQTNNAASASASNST

[5] = target: Mitogen-activated protein kinase 1 (Homo sapiens) (UniProt P28482)
Chain of Mitogen-activated protein kinase 1 (Homo sapiens) (P28482 whole entry): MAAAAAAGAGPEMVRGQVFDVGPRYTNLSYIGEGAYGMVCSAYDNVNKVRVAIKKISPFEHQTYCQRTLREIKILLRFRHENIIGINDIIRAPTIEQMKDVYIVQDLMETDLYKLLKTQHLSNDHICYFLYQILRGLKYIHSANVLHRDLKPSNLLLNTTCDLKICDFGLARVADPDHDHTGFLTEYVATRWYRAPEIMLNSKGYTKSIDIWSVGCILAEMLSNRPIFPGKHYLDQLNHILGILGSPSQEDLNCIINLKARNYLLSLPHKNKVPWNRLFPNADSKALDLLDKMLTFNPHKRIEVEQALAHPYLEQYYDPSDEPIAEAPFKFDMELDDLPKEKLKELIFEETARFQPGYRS

[6] = target: T1, Aurora kinase A (Homo sapiens) (UniProt O14965)
T1 sequence (whole entry): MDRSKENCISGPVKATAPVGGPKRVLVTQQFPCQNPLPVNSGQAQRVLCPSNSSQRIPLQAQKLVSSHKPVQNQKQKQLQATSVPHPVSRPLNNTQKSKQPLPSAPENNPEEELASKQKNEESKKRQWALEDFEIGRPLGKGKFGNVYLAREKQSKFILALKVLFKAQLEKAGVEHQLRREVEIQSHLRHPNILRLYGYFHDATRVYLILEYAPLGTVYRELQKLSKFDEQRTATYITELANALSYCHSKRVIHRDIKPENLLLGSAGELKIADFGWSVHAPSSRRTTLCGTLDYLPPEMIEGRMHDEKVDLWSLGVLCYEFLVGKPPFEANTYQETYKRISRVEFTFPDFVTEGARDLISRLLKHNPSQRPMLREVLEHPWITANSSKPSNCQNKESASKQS

Chain of Casein kinase I isoform delta (Homo sapiens) (P48730 whole entry, looked up, canonical isoform): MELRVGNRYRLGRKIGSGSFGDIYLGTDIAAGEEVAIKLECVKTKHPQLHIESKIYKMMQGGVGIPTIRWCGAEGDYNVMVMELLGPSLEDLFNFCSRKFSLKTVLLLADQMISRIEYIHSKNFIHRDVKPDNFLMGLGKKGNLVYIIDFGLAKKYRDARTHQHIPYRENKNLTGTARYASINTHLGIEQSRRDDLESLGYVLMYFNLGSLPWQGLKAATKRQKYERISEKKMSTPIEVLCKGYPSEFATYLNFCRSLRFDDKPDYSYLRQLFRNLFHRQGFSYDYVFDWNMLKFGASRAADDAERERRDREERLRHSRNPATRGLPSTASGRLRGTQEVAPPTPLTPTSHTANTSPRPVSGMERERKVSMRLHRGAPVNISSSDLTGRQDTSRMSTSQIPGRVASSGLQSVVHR
Chain of Tyrosine-protein kinase ABL1 (Homo sapiens) (P00519 whole entry): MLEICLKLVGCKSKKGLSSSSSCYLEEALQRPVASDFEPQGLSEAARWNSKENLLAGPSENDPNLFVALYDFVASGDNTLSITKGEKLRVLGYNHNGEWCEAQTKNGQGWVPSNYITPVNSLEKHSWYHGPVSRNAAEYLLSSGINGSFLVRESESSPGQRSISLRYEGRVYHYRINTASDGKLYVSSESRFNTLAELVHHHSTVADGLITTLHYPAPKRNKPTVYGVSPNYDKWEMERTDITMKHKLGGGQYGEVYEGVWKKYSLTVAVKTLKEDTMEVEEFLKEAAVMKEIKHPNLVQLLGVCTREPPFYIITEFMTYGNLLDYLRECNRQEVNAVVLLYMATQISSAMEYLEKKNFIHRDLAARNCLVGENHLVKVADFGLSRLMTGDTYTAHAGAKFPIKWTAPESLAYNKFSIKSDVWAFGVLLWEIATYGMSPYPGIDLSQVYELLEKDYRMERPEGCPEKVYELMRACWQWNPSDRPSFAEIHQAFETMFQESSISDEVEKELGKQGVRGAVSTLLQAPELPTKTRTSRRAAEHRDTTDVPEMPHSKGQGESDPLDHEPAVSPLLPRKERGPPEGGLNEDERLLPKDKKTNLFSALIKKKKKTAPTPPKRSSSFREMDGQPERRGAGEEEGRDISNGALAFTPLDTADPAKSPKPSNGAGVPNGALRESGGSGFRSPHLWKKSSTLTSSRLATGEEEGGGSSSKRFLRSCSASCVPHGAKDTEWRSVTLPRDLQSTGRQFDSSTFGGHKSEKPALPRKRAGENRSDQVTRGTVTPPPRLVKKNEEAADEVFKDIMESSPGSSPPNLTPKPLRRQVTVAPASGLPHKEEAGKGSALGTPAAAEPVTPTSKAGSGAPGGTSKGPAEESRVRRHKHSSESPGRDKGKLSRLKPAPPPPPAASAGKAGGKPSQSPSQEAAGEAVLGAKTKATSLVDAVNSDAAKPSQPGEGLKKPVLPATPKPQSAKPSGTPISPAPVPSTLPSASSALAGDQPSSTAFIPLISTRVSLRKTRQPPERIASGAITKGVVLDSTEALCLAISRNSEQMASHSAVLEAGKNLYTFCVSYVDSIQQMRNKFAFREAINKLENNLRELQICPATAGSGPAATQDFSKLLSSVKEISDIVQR

Row | SMILES | ΔTm [1] [°C] | ΔTm [2] [°C] | ΔTm [3] [°C] | ΔTm [4] [°C] | ΔTm [5] [°C] | ΔTm [6] [°C]
1 | COc1cc(-c2cc3ncccc3c(O[C@@H](C)[C@H]3CNC(=O)C3)n2)cc(OC)c1OC | 0.48 | 0.19 | 1.43 | -0.57 | 0.06 | 2.08
2 | O=C(N[C@H](Cc1ccccc1)C(=O)O)c1cccc(OCc2cccnc2)c1 | 0.31 | 1.19 | -0.02 | 0.45 | 0.21 | -0.05
3 | CC(C)c1cnn2c(NCc3ccccc3)cc(NCCCCCCN)nc12 | -0.02 | 1.03 | 2.94 | -0.56 | 0.38 | -1.2
4 | Cc1cc(-c2cc3ncccc3c(OC[C@H]3CCCNC3)n2)ccc1N(C)C | 5.72 | 0.38 | 2.65 | 1.68 | 0.09 | 7.37
5 | CCN(C)C(=O)c1ccc2c(c1)NC(=O)/C2=C(\NC1CCN(C)CC1)c1ccccc1 | -0.14 | 0.01 | 0.23 | 2.01 | 0.03 | -0.37
6 | CC(=O)N1CCC(c2ccc(C(=O)NC3=NCCN3)cc2C(F)(F)F)CC1 | 0.33 | 0.15 | 0.3 | -0.03 | 0.1 | -0.15
7 | CN(C)C/C=C/C(=O)Nc1cc2c(Nc3ccc(F)c(Cl)c3)ncnc2cc1OC[C@@H]1CCCO1 | 6.89 | -0.1 | 1.15 | 2.63 | -1.79 | 1.39
8 | COc1ccccc1N1CCN(c2ncnc3c2cnn3-c2ccccc2)CC1 | 0.32 | -0.17 | 0.84 | -0.28 | -0.07 | -0.16
9 | CP(C)(=O)c1ccc(CNC(=O)C2CCN(S(=O)(=O)c3cc(Cl)cc(Cl)c3)CC2)cc1 | 0.74 | 0.5 | 0.35 | -0.16 | 0.45 | -0.19
10 | CNC(=O)c1cccc(-c2ccc3c(N4CCOC[C@@H]4C)nc(N4CCOC[C@@H]4C)nc3n2)c1 | 0.83 | 0.33 | 0.36 | 0.51 | 0 | 0.91
11 | Cc1nccn1-c1ccc(Sc2cccc(C3(C(N)=O)CCOCC3)c2)cc1 | -0.23 | 0.53 | -0.21 | 0.36 | 0.38 | -0.31
12 | CC1CCN(C(=O)[C@@H](CCn2cccc2C#N)NS(=O)(=O)c2cccc3[nH]ccc23)CC1 | 0.25 | 0.59 | 0.33 | -0.44 | -8.81 | 0.05
13 | O=C(O)/C=C/c1ccc(Cn2ccnc2)cc1 | 0.1 | 0.39 | 0.22 | 0.69 | 0.29 | 0.06
14 | Cn1cc(-c2ccc(N(C(=O)NCc3ccccc3)[C@H]3CC[C@H](Nc4ccc(C#N)cn4)CC3)cc2)ccc1=O | 0.13 | 0.7 | 0.29 | 0.01 | -0.4 | -0.15
15 | CN(C)C(=O)c1cc2cnc(Nc3ccc(N4CCN(CCCCNC(=O)COc5cccc6c5C(=O)N(C5CCC(=O)NC5=O)C6=O)CC4)cn3)nc2n1C1CCCC1 (centres undefined) | 0.61 | 0.81 | -0.24 | -0.75 | 0.11 | 4.38
16 | O=C(Cc1ccccc1)Nc1nnc(N2CC[C@@H]3[C@H]2CN3c2cccnn2)s1 | 0.18 | 0.43 | -0.16 | -0.46 | 0.3 | -0.66
17 | COC(=O)c1ccc2c(c1)NC(=O)/C2=C(\Nc1ccc(-c2nccn2C)cc1)c1ccccc1 | 3.43 | 0.27 | -0.5 | 1.96 | -6.31 | -1.46
18 | CS(C)(=O)=Nc1ccc(-c2ccc(-c3nc4[nH]c(O[C@@H]5CO[C@H]6[C@@H]5OC[C@H]6O)nc4cc3Cl)cc2)cc1 | 1.8 | 0.06 | 0.3 | -0.22 | 0.83 | 0.34
19 | COc1cnccc1Nc1nc(-c2nn(Cc3c(F)cc(OCCO)cc3F)c3ccccc23)ncc1OC | -0.43 | -0.62 | -2.9 | -5.93 | -0.07 | -1.95
